Consider six molecules from PubChem BioAssay (NCI).

The panel holds about 83,000 compounds, 20% with a hit somewhere; the sample as a whole holds those more often.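 Assay: single dose, 48 h. Readout: percent growth (0 = no net growth; negative = cell death). Active: <10.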 A number with no mark means an inactive call. Active and inactive are the calls of the source.

The assay concerns MDA-MB-468 breast. Description: NCI-60 one-dose screen, 48 h (100 = growth as untreated, 0 = no growth, -100 = all killed). As to conditions: 10 µM unless noted.
Regarding `COC(=O)c1c2c(c(C)[n+]([O-])c1C)C(=O)C(NCc1ccc(O)cc1)=CC2=O`, the growth was -44.2% (active).
`C[C@H](NC(=O)[C@@H]1CSSC[C@@H](NC(=O)Cc2nc3ccccc3cc2O)C(=O)NCC(=O)N1C)c1ccccc1`: the growth is 17.5%.
On to `COc1ccc2nc3cc(Cl)ccc3c(Nc3cc(CN4CCCC4)c(O)c(CN4CCCC4)c3)c2n1`, for which the growth was -53.3% (active).
In the case of `O=C(NCCc1nccs1)c1cnc2c(S)cccc2c1`, the growth is 16.5%.
To `Cc1nc2cc(-n3c(-c4ccc(F)cc4)nc4ccccc4c3=O)ccc2n1Cc1ccccc1` belongs 15.2%; to `COc1ccc(C(=O)/C=C/Nc2cc(-c3ccccc3)nn2-c2ccccc2)cc1`, 70.4%.
